# Where “and” joins values, the source holds several entries; their conditions need not be identical. Equal entries are not always repeated. The panel holds about 83,000 compounds, 20% with a hit somewhere; the sample as a whole holds those more often.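 Testing used 96-well plates and a 48-hour single-concentration exposure. Example: -40 means 40% of the starting cells died.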 Some compounds were tested as several samples or in several runs, with calls that do not always agree. Calls of active or inactive are those of the source. The calls were made as follows: active = growth percent below 10; inactive = the rest.
# Columns and labels:
# Assay in all cases: NCI-60 one-dose screen, 48 h (100 = growth as untreated, 0 = no growth, -100 = all killed)
# Details in all cases: 10 µM unless noted
# [1] = tested on: NCI-H23 lung
# [2] = tested on: NCI-H226 lung
# [3] = tested on: NCI-H322M lung
# [4] = tested on: HOP-62 NSCLC
# [5] = tested on: NCI-H460 lung
# [6] = tested on: HOP-92 NSCLC
# [7] = tested on: NCI-H522 lung
# [8] = tested on: A549/ATCC NSCLC
# [9] = tested on: 786-0 renal
# [10] = tested on: COLO 205 colon
Structure (SMILES),growth [1],growth [2],growth [3],growth [4],growth [5],growth [6],growth [7],growth [8],growth [9],growth [10]
OCCN1CCN(CCO)CC1,95.3% (inactive) and 99.7% (inactive) and 110% (inactive),107% (inactive) and 97.5% (inactive),106% (inactive) and 85.9% (inactive) and 115% (inactive),100% (inactive) and 79.5% (inactive) and 106% (inactive),111% (inactive) and 98.6% (inactive) and 108% (inactive),102% (inactive) and 85% (inactive) and 95.2% (inactive),98.6% (inactive) and 87.9% (inactive) and 108% (inactive),89.5% (inactive) and 73% (inactive) and 115% (inactive),108% (inactive) and 99.5% (inactive) and 99.4% (inactive),105% (inactive) and 113% (inactive)
Nc1cc(-c2cccc(OC(F)(F)F)c2)nc2ccc(N3CCCC3)cc12,43.5% (inactive) and 40.1% (inactive) and 38.5% (inactive),40.2% (inactive) and 48.3% (inactive) and 33.8% (inactive),49.5% (inactive) and 51.3% (inactive) and 39% (inactive),57.1% (inactive) and 66.1% (inactive) and 15.6% (inactive),7.01% (active) and 7.24% (active) and 3.29% (active),-0.264% (active) and 3.71% (active) and -3.62% (active),-13.4% (active) and 4.49% (active) and -38.1% (active),15.1% (inactive) and 18.4% (inactive) and 13.8% (inactive),9.51% (active) and 22.1% (inactive) and 16.1% (inactive),-58.4% (active) and -35.8% (active) and -80.6% (active)
Nc1n[nH]c(=S)n1-c1ccc(Cl)cc1,95.9% (inactive),93.9% (inactive),98.7% (inactive),94.5% (inactive),99.6% (inactive),85.9% (inactive),97.2% (inactive),100% (inactive),93.7% (inactive),117% (inactive)
Nc1cc2c(cc1N)-c1ccccc1C2,93.1% (inactive) and 88.3% (inactive),84.3% (inactive) and 88.4% (inactive),85.4% (inactive) and 95% (inactive),96.6% (inactive) and 104% (inactive),103% (inactive) and 101% (inactive),84.3% (inactive),15.9% (inactive) and 52.2% (inactive),90.9% (inactive) and 90.4% (inactive),89.3% (inactive) and 99.6% (inactive),94.8% (inactive) and 93.1% (inactive)
COc1ccc(NC(=S)Nc2ccccn2)cc1,96% (inactive),86.2% (inactive),97% (inactive),97.9% (inactive),100% (inactive),77% (inactive),98.4% (inactive),101% (inactive),90.4% (inactive),110% (inactive)
COc1ccc(S(=O)(=O)N2CCOCC2)cc1NC(=O)c1[nH]c(C)c2c1CCCCC2=O,104% (inactive) and 59% (inactive),104% (inactive) and 62% (inactive),105% (inactive) and 64.6% (inactive),109% (inactive) and 33.8% (inactive),103% (inactive) and 75.9% (inactive),111% (inactive) and 27% (inactive),100% (inactive) and 40.9% (inactive),97.2% (inactive) and 61.7% (inactive),107% (inactive) and 93.4% (inactive),113% (inactive) and 34.8% (inactive)
CC(C(=O)O)n1cc(C#N)c(=O)[nH]c1=O (stereo not given),108% (inactive) and 111% (inactive),93.3% (inactive) and 94.8% (inactive),112% (inactive) and 111% (inactive),92.5% (inactive) and 98.8% (inactive),115% (inactive) and 112% (inactive),93.2% (inactive) and 98.4% (inactive),98.8% (inactive) and 93.9% (inactive),103% (inactive) and 108% (inactive),119% (inactive) and 101% (inactive),103% (inactive) and 112% (inactive)
CCN(CC)CCCC(C)Nc1ccnc2cc(Oc3ccccc3)ccc12 (stereo not given),90.1% (inactive) and 78.7% (inactive),99.7% (inactive) and 112% (inactive),84.7% (inactive) and 105% (inactive),68.9% (inactive) and 83.2% (inactive),69.7% (inactive) and 96.5% (inactive),-6.39% (active) and 60.3% (inactive),55.9% (inactive),58.7% (inactive) and 86.6% (inactive),64.3% (inactive) and 84.6% (inactive),47.6% (inactive) and 60.2% (inactive)
C=C1C(=O)O[C@H]2[C@H]1CC/C(COC(=O)NC1CCC(O)CC1)=C\CC[C@@]1(C)O[C@@H]21 (stereo not given in full),58.3% (inactive) and 50.6% (inactive),85.5% (inactive) and 95% (inactive),105% (inactive) and 98.6% (inactive),97% (inactive) and 97.4% (inactive),100% (inactive) and 96.7% (inactive),71.6% (inactive) and 54.6% (inactive),-2.94% (active) and -11.8% (active),91.7% (inactive) and 87.8% (inactive),103% (inactive) and 99.6% (inactive),44.9% (inactive) and 41.7% (inactive)
CCCCCCCCCCCCCCCc1cc(O)ccc1N,90.5% (inactive) and 89.6% (inactive),33.9% (inactive) and 99.6% (inactive),102% (inactive) and 84.1% (inactive),103% (inactive) and 110% (inactive),109% (inactive) and 102% (inactive),105% (inactive),-22.4% (active) and -23.6% (active),89.3% (inactive) and 99.8% (inactive),77.6% (inactive) and 21.1% (inactive),107% (inactive) and 114% (inactive)
COc1ccccc1C(C)=O,94% (inactive) and 109% (inactive),95.2% (inactive) and 107% (inactive),97.5% (inactive) and 103% (inactive),107% (inactive) and 102% (inactive),99.8% (inactive) and 109% (inactive),70.5% (inactive),113% (inactive),107% (inactive) and 96.9% (inactive),110% (inactive) and 96.6% (inactive),105% (inactive)
c1ccc2c(CC3=NCCN3)cccc2c1,96.3% (inactive) and 98.5% (inactive),91.4% (inactive) and 100% (inactive),98.1% (inactive) and 115% (inactive),112% (inactive) and 98.8% (inactive),108% (inactive) and 105% (inactive),82.3% (inactive) and 87.7% (inactive),103% (inactive) and 90% (inactive),97.6% (inactive) and 93.8% (inactive),98.3% (inactive) and 99.9% (inactive),113% (inactive) and 112% (inactive)
CNc1ccc2nc3ccc(=[N+](C)C)cc-3sc2c1,1.76% (active) and -7.91% (active),63% (inactive) and 51.4% (inactive),30.7% (inactive) and 28.1% (inactive),7.64% (active) and 7.54% (active),9.72% (active) and 11.9% (inactive),36.4% (inactive) and -4.83% (active),-19.9% (active) and 8.62% (active),3.27% (active) and 5.26% (active),37.7% (inactive) and 20.6% (inactive),-22.3% (active) and -30.4% (active)
O=S1(=O)CC(Br)C(Br)C1 (stereo not given),61.3% (inactive) and 97.8% (inactive),40.7% (inactive) and 113% (inactive),104% (inactive) and 108% (inactive),104% (inactive) and 116% (inactive),107% (inactive) and 97.5% (inactive),5.91% (active) and 37.5% (inactive),-48.2% (active),95.4% (inactive) and 95% (inactive),101% (inactive) and 82.1% (inactive),41.1% (inactive) and 58.3% (inactive)
O=C(O)C1(C(=O)O)CCC1.[NH2-].[NH2-].[Pt+2],104% (inactive) and 87.6% (inactive),99% (inactive) and 98.5% (inactive),99.9% (inactive) and 110% (inactive),98.2% (inactive) and 105% (inactive),116% (inactive) and 92.4% (inactive),70.1% (inactive),98.3% (inactive) and 76.1% (inactive),99.3% (inactive) and 97.5% (inactive),101% (inactive) and 98.7% (inactive),106% (inactive) and 115% (inactive)
